{"source": "PubChem BioAssay (EPA / NIEHS)", "key": {"[1]": {"target": "human Adenosine A2a Receptor (AdoRA2a), ADORA2A (gene 135) (UniProt P29274)", "sequence (P29274 whole entry, looked up)": "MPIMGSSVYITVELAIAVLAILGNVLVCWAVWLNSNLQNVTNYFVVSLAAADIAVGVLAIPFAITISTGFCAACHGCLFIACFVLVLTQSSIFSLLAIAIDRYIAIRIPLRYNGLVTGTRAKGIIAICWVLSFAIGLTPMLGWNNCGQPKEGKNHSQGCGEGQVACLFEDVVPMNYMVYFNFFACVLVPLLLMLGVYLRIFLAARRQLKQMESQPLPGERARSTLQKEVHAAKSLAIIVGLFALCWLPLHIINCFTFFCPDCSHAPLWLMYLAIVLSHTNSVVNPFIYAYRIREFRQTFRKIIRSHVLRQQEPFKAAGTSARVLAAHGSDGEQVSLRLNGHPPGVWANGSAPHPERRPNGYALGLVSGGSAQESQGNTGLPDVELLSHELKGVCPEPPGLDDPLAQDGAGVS", "assay": "NVS_GPCR_hAdoRA2a: NovaScreen (NVS) G Protein-Coupled Receptor Assay for human Adenosine A2a Receptor (AdoRA2a) (AID 2283256)", "method_in_brief": "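Cell-free radioligand binding on membranes from HEK293 expressing the receptor; competitive displacement read 1.5 h after dosing by filter-based scintillation counting. Primary screen in duplicate at 25 uM; actives followed in concentration series, with DMSO as baseline.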"}, "[2]": {"target": "guinea pig Opioid, Kappa 1 Receptor (OpiateK), OPRK1 (gene 100135587) (UniProt P41144)", "sequence (P41144 whole entry, looked up)": "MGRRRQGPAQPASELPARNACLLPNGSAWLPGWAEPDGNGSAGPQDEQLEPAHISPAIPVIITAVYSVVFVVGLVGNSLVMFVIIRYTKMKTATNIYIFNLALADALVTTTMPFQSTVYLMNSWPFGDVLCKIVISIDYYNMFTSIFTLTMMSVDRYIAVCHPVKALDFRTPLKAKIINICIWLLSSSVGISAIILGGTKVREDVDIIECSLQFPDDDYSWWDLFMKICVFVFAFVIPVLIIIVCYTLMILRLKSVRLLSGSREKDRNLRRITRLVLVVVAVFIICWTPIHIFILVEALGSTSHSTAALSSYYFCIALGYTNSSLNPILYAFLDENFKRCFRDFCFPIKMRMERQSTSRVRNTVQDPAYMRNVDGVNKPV", "assay": "NVS_GPCR_gOpiateK: NovaScreen (NVS) G Protein-Coupled Receptor Assay for guinea pig Opioid, Kappa 1 Receptor (OpiateK) (AID 2283252);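 note: active means reduced radioligand binding relative to DMSO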", "method_in_brief": "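Signal is scintillation counts of filter-trapped radioligand bound to guinea pig cerebellar membrane receptor, measured 2 hours post-dosing. Activity is loss of binding versus DMSO, first at 25 uM in duplicate, then as concentration series for actives.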"}, "[3]": {"target": "human Caspase 5 (CASP5), CASP5 (gene 838) (UniProt P51878)", "sequence (P51878 whole entry, looked up)": "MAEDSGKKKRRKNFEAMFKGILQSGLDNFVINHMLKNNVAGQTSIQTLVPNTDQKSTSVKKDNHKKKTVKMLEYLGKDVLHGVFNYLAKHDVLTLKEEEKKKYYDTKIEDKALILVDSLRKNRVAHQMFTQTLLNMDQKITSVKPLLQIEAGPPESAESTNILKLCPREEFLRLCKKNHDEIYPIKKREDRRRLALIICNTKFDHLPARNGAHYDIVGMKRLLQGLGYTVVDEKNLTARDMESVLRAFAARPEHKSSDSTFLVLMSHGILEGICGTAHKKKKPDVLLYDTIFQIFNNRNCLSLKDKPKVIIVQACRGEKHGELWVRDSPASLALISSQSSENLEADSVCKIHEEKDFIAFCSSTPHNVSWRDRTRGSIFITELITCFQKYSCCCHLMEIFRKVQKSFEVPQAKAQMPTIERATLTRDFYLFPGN", "assay": "NVS_ENZ_hCASP5: NovaScreen (NVS) Enzymatic Assay for human Caspase 5 (CASP5) (AID 2283137)", "method_in_brief": "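Recombinant E. coli-expressed human caspase 5 in a cell-free enzyme assay; fluorescence intensity read 2 hours after chemical dosing. Single-concentration duplicate screen at 25 uM, then concentration-response up to 50 uM for hits; DMSO negative control.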"}, "[4]": {"target": "Tyrosine-protein phosphatase non-receptor type 11 (Homo sapiens) (UniProt Q06124)", "sequence (Q06124 whole entry, looked up)": "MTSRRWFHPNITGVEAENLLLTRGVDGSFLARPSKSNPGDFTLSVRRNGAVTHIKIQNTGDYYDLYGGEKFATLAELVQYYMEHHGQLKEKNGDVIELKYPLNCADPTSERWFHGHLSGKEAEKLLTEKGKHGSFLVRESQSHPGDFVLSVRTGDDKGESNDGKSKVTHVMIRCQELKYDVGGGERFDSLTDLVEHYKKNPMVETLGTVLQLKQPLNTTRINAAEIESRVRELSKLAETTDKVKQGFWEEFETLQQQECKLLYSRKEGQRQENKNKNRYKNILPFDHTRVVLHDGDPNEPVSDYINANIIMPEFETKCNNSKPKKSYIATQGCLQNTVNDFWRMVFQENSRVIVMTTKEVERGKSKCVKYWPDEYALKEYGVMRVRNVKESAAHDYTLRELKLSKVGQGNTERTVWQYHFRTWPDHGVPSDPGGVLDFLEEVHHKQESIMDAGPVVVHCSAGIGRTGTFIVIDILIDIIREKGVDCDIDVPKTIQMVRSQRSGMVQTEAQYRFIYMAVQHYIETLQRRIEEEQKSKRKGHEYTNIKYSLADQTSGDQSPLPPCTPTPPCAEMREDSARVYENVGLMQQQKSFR", "assay": "NVS_ENZ_hPTPN11: NovaScreen (NVS) Enzymatic Assay for human Protein Tyrosine Phosphatase Non-receptor Type 11 (PTPN11) (AID 2283202)", "method_in_brief": "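Recombinant human PTPN11 activity on a fluorescent substrate, with substrate/product separated by electrophoretic mobility shift; read 0.5 h after dosing, loss of signal vs DMSO. Duplicate 25 uM screen, then concentration-response up to 50 uM.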"}, "[5]": {"assay": "ATG_M_06_XSP2: Attagene TRANS-FACTORIAL Multi-Species (XSP2) HepG2 Assay for M06 Transcription Factor (Internal Marker) (AID 2283811);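 note: hits are increases in signal above the DMSO baseline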", "method_in_brief": "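HepG2, multiplexed reporter transfection; 24 h dosing; AR stimulated with 3 nM 6-alpha-fluorotestosterone + 1.5 nM norgestrel; RNA → RT-PCR → 6-FAM primer extension → HpaI → CE. Positive direction vs DMSO.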"}, "[6]": {"test_system": "turtle Estrogen Receptor (ERa), gene 101933533", "assay": "ATG_trERa_XSP2: Attagene TRANS-FACTORIAL Multi-Species (XSP2) HepG2 Assay for turtle Estrogen Receptor (ERa) (AID 2283812);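 note: actives raise reporter signal above DMSO so AC50 reflects agonist activity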", "method_in_brief": "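HepG2 cells transiently transfected with GAL4-UAS reporter units expressing turtle ERa-Gal4 chimera. Reporter mRNA measured after 24 h dosing by RT-PCR, fluorescent labelling and capillary electrophoresis; gain of signal fitted versus DMSO.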"}, "[7]": {"target": "Estrogen receptor beta (Homo sapiens) (UniProt Q92731)", "sequence (Q92731 whole entry, looked up, the tested form may be a part)": "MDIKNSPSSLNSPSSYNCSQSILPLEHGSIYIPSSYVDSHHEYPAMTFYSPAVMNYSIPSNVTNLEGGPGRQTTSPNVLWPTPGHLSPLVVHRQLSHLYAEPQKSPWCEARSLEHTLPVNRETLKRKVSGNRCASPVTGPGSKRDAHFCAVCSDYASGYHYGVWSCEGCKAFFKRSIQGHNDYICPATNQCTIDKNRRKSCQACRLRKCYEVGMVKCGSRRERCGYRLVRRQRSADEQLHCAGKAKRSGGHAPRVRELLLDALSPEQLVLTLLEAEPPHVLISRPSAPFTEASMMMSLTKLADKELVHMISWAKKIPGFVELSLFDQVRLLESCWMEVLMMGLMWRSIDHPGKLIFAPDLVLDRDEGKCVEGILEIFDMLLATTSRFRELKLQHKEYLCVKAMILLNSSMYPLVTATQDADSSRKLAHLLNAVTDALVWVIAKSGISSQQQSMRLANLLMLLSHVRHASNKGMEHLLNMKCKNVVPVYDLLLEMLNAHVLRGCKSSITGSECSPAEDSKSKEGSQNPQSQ", "assay": "ATG_hERb_XSP2: Attagene TRANS-FACTORIAL Multi-Species (XSP2) HepG2 Assay for human Estrogen Receptor (ERb) (AID 2283813);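 note: actives raise reporter mRNA above DMSO so AC50 reflects agonist induction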", "method_in_brief": "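HepG2 cells transiently transfected with GAL4-UAS reporter units and chimeric human ERb-Gal4, 24 h exposure. Reporter mRNA quantified by RT-PCR with FAM labelling, HpaI digestion and capillary electrophoresis; gain of signal versus DMSO.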"}, "[8]": {"target": "GAL4 Transcription Factor (Internal Marker), GAL4 (gene 855828) (UniProt P04386)", "assay": "ATG_GAL4_XSP2: Attagene TRANS-FACTORIAL Multi-Species (XSP2) HepG2 Assay for GAL4 Transcription Factor (Internal Marker) (AID 2283814)", "method_in_brief": "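HepG2 cells transiently transfected with GAL4-UAS reporter units, stimulated with 3 nM 6-alpha-fluorotestosterone plus 1.5 nM norgestrel, dosed 24 h. Reporter mRNA by RT-PCR/capillary electrophoresis; gain-of-signal fit versus DMSO, background control.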"}, "[9]": {"target": "zebrafish Estrogen Receptor (ER1), esr1 (gene 259252) (UniProt P57717)", "sequence (P57717 whole entry, looked up, the tested form may be a part)": "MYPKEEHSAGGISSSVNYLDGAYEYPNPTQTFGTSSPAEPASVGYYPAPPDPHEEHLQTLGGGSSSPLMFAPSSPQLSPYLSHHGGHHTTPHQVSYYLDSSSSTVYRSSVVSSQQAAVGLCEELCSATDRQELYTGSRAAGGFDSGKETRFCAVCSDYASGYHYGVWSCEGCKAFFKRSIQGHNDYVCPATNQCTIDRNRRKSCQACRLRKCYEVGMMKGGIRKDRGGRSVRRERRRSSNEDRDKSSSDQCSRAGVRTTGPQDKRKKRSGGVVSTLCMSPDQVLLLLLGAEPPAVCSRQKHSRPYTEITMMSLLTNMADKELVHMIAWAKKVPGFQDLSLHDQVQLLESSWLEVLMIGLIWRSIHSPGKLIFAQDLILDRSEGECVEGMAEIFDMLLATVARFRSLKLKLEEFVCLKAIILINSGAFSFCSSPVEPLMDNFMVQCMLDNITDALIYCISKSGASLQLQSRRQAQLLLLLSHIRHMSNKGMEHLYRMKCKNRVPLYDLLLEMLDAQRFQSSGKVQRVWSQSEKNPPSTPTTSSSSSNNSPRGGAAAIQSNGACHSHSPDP", "assay": "ATG_zfER1_XSP2: Attagene TRANS-FACTORIAL Multi-Species (XSP2) HepG2 Assay for zebrafish Estrogen Receptor (ER1) (AID 2283816)", "method_in_brief": "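HepG2 cells transiently transfected with a GAL4-UAS reporter and a chimeric zebrafish ER1-Gal4 construct, dosed 24 h. Reporter mRNA quantified by RT-PCR, labelling, HpaI digestion and capillary electrophoresis, relative to DMSO.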"}, "[10]": {"target": "chicken Estrogen Receptor (ERa), ESR1 (gene 396099) (UniProt P06212)", "sequence (P06212 whole entry, looked up, the tested form may be a part)": "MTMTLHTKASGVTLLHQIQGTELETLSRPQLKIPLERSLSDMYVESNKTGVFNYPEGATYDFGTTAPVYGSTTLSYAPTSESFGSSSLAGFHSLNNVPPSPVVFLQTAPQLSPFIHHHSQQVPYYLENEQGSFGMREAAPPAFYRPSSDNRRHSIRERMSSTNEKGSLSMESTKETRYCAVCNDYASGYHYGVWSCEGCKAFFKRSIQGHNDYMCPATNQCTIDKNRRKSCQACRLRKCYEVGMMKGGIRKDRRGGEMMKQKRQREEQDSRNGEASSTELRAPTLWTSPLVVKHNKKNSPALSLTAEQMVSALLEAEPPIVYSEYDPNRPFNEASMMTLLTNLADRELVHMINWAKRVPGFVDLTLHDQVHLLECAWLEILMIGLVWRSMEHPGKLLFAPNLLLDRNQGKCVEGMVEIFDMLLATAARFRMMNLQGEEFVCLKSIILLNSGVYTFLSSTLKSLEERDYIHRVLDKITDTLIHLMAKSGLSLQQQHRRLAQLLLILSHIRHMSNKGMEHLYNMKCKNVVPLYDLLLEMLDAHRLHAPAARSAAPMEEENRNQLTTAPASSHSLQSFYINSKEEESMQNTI", "assay": "ATG_chERa_XSP2: Attagene TRANS-FACTORIAL Multi-Species (XSP2) HepG2 Assay for chicken Estrogen Receptor (ERa) (AID 2283817);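 note: actives raise reporter signal above DMSO so AC50 reflects ER activation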", "method_in_brief": "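Transient MRTU transfection of HepG2 → 24 h chemical dosing → TriZol RNA, oligo(dT) RT → PCR, 6-FAM primer extension, HpaI digest → CE quantitation of chicken ERa-Gal4-driven reporter mRNA. Positive direction vs DMSO.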"}, "[11]": {"test_system": "zebrafish Estrogen Receptor (ER2a), gene 317734", "assay": "ATG_zfER2a_XSP2: Attagene TRANS-FACTORIAL Multi-Species (XSP2) HepG2 Assay for zebrafish Estrogen Receptor (ER2a) (AID 2283818);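 note: hits raise reporter mRNA so AC50 reflects activation of zebrafish ER2a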", "method_in_brief": "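HepG2 cells transiently transfected with GAL4-UAS reporter units and chimeric zebrafish ER2a-Gal4, exposed 24 h; medium contains 3 nM 6-alpha-fluorotestosterone and 1.5 nM norgestrel. Reporter mRNA quantified by RT-PCR, HpaI digestion, capillary electrophoresis; gain versus DMSO.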"}, "[12]": {"test_system": "frog Estrogen Receptor (ER), gene 398734", "assay": "ATG_frER1_XSP2: Attagene TRANS-FACTORIAL Multi-Species (XSP2) HepG2 Assay for frog Estrogen Receptor (ER) (AID 2283821);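 note: hits raise reporter mRNA above DMSO baseline so potency means agonist or activator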", "method_in_brief": "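Steps: transfect HepG2 with multiple reporter transcription units; treat with chemical for 24 h; isolate RNA, reverse-transcribe, PCR-amplify, label with 6-FAM, digest with HpaI; resolve fragments by capillary electrophoresis. Signal is scored against DMSO.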"}, "[13]": {"assay": "CCTE_Padilla_ZF_144hpf_TERATOSCORE: (Legacy) CCTE's 144 Hour Post-fertilization zebrafish Assay Teratoscore, Padilla Lab (AID 2283679; active = hit-call score of the fitted dose curve at least 0.9, where 1 is the maximum; inactive = score below 0.9;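 note: zebrafish embryos with chorions exposed by immersion from 6-8 hpf to 5 dpf with daily renewal; teratogenicity score from eye scoring of death hatching and malformations at 144 hpf; higher score means more developmental defects relative to DMSO baseline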)", "method_in_brief": "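Larvae scored by eye at 144 hpf for death, hatching and malformations after a day in clean Hanks'. Before that, daily-renewed exposure at 80 uM (0.4% DMSO, 26C) from roughly 6-8 hpf through 5 dpf, 4 embryos per chemical.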"}, "[14]": {"assay": "STM_H9_OrnCyssISnorm_ratio: Stemina devTOX quickPredict H9 human embryonic stem cell (hESC)-based Assay for Ornithine (ORN):Cystine (CYSS) Ratio (AID 2283714)", "method_in_brief": "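Steps: H9 hESCs in pluripotent state dosed 72h, medium plus compound renewed every 24h; conditioned medium from the final 24h deproteinized in 40% acetonitrile; ORN and CYSS quantified by UPLC-HRMS with C13 spike-ins; ratio relative to vehicle.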"}, "[15]": {"target": "human Neurokinin, NK2 Receptor, TACR2 (gene 6865) (UniProt P21452)", "sequence (P21452 whole entry, looked up)": "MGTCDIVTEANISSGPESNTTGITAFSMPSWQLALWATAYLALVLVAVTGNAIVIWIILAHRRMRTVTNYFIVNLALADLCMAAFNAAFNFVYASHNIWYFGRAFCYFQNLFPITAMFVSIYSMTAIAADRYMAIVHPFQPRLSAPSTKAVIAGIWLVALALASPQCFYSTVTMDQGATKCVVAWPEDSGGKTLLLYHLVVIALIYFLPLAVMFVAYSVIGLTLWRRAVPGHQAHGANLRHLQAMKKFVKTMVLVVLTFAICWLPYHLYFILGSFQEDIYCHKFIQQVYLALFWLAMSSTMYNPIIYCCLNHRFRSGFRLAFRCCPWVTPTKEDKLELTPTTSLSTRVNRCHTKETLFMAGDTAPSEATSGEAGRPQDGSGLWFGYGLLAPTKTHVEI", "assay": "NVS_GPCR_hNK2: NovaScreen (NVS) G Protein-Coupled Receptor Assay for human Neurokinin, NK2 Receptor (AID 2283278)", "method_in_brief": "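Radioligand binding on membranes from CHO cells expressing receptor, filter-based scintillation read 4 h after dosing. Initial duplicate screen at 25 uM, actives in concentration series; loss of signal versus DMSO.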"}, "[16]": {"target": "human Opioid Receptor Mu (Opiate Mu), OPRM1 (gene 4988) (UniProt P35372)", "sequence (P35372 whole entry, looked up)": "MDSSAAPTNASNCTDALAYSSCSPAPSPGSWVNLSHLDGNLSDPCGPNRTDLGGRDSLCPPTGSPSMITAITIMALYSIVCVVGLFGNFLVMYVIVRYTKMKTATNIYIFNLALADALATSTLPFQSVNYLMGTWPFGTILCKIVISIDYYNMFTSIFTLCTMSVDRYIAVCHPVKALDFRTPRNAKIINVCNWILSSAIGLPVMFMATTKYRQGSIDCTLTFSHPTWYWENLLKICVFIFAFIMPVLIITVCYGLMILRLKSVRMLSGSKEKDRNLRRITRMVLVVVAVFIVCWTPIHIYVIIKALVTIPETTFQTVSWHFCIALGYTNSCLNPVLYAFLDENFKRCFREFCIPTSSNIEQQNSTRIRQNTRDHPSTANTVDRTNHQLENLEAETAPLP", "assay": "NVS_GPCR_hOpiate_mu: NovaScreen (NVS) G Protein-Coupled Receptor Assay for human Opioid Receptor Mu (Opiate Mu) (AID 2283290);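 note: hits lower bound tracer signal versus DMSO meaning displacement of the ligand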", "method_in_brief": "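Radioligand displacement binding on membranes from CHO cells expressing the receptor, 2.5 h after dosing, filter-based scintillation counting; loss of signal vs DMSO baseline. Screened in duplicate at 25 uM, actives then run in concentration series.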"}, "[17]": {"read-out": "Vascular cell adhesion molecule 1 (VCAM1), VCAM1 (gene 7412)", "assay": "BSK_BF4T_VCAM1: BioMAP Diversity Plus: BF4T Assay for Vascular cell adhesion molecule 1 (VCAM1) Biomarker Activity (AID 2284249; active = hit-call score of the fitted dose curve at least 0.9, where 1 is the maximum; inactive = score below 0.9)", "conditions": "primary human bronchial epithelial cells with fibroblasts", "method_in_brief": "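Human bronchial epithelial cell and dermal fibroblast co-culture exposed 24 h. VCAM-1 measured by ELISA; parallel SRB total-protein staining for cytotoxicity. Fitted in positive direction relative to DMSO.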"}, "[18]": {"read-out": "Interleukin-8 (IL8), CXCL8 (gene 3576)", "assay": "BSK_BF4T_IL8: BioMAP Diversity Plus: BF4T Assay for Interleukin-8 (IL8) Biomarker Activity (AID 2284263; active = hit-call score of the fitted dose curve at least 0.9, where 1 is the maximum; inactive = score below 0.9)", "conditions": "primary human bronchial epithelial cells with fibroblasts", "method_in_brief": "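Human bronchial epithelial cells with dermal fibroblasts co-culture; IL-8 measured by ELISA 24 hours after dosing, fitted vs DMSO. Cytotoxicity tracked in parallel cultures by SRB total-protein staining.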"}, "[19]": {"read-out": "Interleukin-8 (IL8), CXCL8 (gene 3576)", "assay": "BSK_IMphg_IL8: BioMAP Diversity Plus: IMphg Assay for Interleukin-8 (IL8) Biomarker Activity (AID 2284277; active = hit-call score of the fitted dose curve at least 0.9, where 1 is the maximum; inactive = score below 0.9)", "conditions": "primary human endothelial cells with macrophages", "method_in_brief": "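Co-culture of human venular endothelial cells and macrophages exposed to chemicals for 24 h; IL-8 quantified by ELISA and compared against the DMSO baseline, with SRB total-protein staining in parallel cultures for cytotoxicity.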"}, "[20]": {"read-out": "Interleukin-1 alpha (IL1a), IL1A (gene 3552)", "assay": "BSK_IMphg_IL1a: BioMAP Diversity Plus: IMphg Assay for Interleukin-1 alpha (IL1a) Biomarker Activity (AID 2284290; active = hit-call score of the fitted dose curve at least 0.9, where 1 is the maximum; inactive = score below 0.9)", "conditions": "primary human endothelial cells with macrophages", "method_in_brief": "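Human venular endothelial cells co-cultured with macrophages, IMphg system. IL-1α is measured by ELISA 24 h after dosing and fitted in the positive direction against DMSO. Cytotoxicity is assessed by SRB staining of parallel cultures.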"}}, "note": "Where “and” joins values, the source holds several entries; their conditions need not be identical. Identical values can stand only once. Records with an inconclusive call do not appear. Some compounds were tested as several samples or in several runs, with calls that do not always agree. Calls of active or inactive are those of the source. Rule for the calls, unless noted: active = hit-call score of the fitted dose curve at least 0.9, where 1 is the maximum; inconclusive = response in the unintended direction; inactive = score below 0.9."}
{"molecule": "CCC(C)(CCC(C)C)C(=O)O", "note": "(configuration not stated)", "values": [{"measurement": "outcome", "setting": "[1]", "value": "inactive"}]}
{"molecule": "CN(C)CCC(c1ccc(Cl)cc1)c1ccccn1", "note": "(configuration not stated)", "values": [{"measurement": "AC50", "setting": "[2]", "value": "12.7 µM (active)"}]}
{"molecule": "CC1(C)S[C@@H]2[C@H](NC(=O)[C@H](N)c3ccccc3)C(=O)N2[C@H]1C(=O)O", "values": [{"measurement": "AC50", "setting": "[3]", "value": "1.88 µM (active)"}]}
{"molecule": "Cc1cc(O)cc(C)c1Cl", "values": [{"measurement": "outcome", "setting": "[4]", "value": "inactive"}, {"measurement": "outcome", "setting": "[5]", "value": "inactive"}, {"measurement": "AC50", "setting": "[6]", "value": "45.8 µM (active) and 16.2 µM (active)"}, {"measurement": "AC50", "setting": "[7]", "value": "7.77 µM (active) and 7.9 µM (active)"}, {"measurement": "outcome", "setting": "[8]", "value": "inactive"}, {"measurement": "AC50", "setting": "[9]", "value": "76 µM (active) and 29.7 µM (active)"}, {"measurement": "AC50", "setting": "[10]", "value": "24.2 µM (active) and 31.7 µM (active)"}, {"measurement": "AC50", "setting": "[11]", "value": "100 µM (active) and 23.8 µM (active)"}, {"measurement": "AC50", "setting": "[12]", "value": "66.8 µM (active) and 26.3 µM (active)"}]}
{"molecule": "CC(C)n1c(/C=C/[C@@H](O)C[C@@H](O)CC(=O)O)c(-c2ccc(F)cc2)c2ccccc21", "values": [{"measurement": "AC50", "setting": "[13]", "value": "447 nM (active) and 111 nM (active)"}]}
{"molecule": "CN(C)Cc1cc(C(C)(C)C)c(O)c(C(C)(C)C)c1", "values": [{"measurement": "outcome", "setting": "[14]", "value": "inactive"}]}
{"molecule": "CC[N+](CC)(CC(=O)Nc1c(C)cccc1C)Cc1ccccc1", "values": [{"measurement": "AC50", "setting": "[15]", "value": "16.6 µM (active)"}, {"measurement": "outcome", "setting": "[16]", "value": "inactive"}]}
{"molecule": "OC(C(F)(F)F)(C(F)(F)F)C(O)(C(F)(F)F)C(F)(F)F", "values": [{"measurement": "AC50", "setting": "[17]", "value": "18.9 µM (active)"}, {"measurement": "outcome", "setting": "[17]", "value": "inactive"}, {"measurement": "AC50", "setting": "[18]", "value": "218 nM (active)"}, {"measurement": "outcome", "setting": "[18]", "value": "inactive"}, {"measurement": "AC50", "setting": "[19]", "value": "5.86 µM (active)"}, {"measurement": "outcome", "setting": "[19]", "value": "inactive"}, {"measurement": "AC50", "setting": "[20]", "value": "7.66 µM (active)"}, {"measurement": "outcome", "setting": "[20]", "value": "inactive"}]}
{"molecule": "Cc1c(C(N)=O)cc([N+](=O)[O-])cc1[N+](=O)[O-]", "values": [{"measurement": "outcome", "setting": "[14]", "value": "inactive"}]}
{"molecule": "CCCCCCCCCCCCCCCCCC[N+](C)(C)C", "values": [{"measurement": "AC50", "setting": "[15]", "value": "4.53 µM (active)"}, {"measurement": "AC50", "setting": "[16]", "value": "3.4 µM (active)"}]}
